# Bioassay records as filed in PubChem.
# FEN1 inh: qHTS Assay for the Inhibitors of Human Flap endonuclease 1 (FEN1). P39748. Recombinant FEN1 flap cleavage, fluorescence, 15 min. Potency, µM (highest dose often 114 µM), for inactives: at the top dose activity change, negative = inhibition, hits mostly inhibitors. 390,000 tested, 0.35% active; further: potency means the concentration at half of the fitted maximal effect; on the % scale 0 is the no-effect control and ±100 the full control effect; nearly all actives have a fitted effect of over 65% in size
# Target sequence (P39748 whole entry, looked up): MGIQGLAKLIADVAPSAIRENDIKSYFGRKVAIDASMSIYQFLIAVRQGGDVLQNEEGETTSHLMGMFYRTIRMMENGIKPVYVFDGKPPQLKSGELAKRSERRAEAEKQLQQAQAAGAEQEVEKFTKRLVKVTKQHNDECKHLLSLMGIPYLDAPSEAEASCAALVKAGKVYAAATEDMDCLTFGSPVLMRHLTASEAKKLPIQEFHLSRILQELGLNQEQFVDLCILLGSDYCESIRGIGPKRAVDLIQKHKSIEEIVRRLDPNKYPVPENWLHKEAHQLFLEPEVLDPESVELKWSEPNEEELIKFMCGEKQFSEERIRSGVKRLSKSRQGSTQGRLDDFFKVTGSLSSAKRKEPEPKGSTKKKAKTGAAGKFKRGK
#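 Enzyme 10 nM, 15 min RT preincubation with compound; start with substrate 50 nM final; reads at 0 and 15 min; qHTS titration, four-parameter Hill fit.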
# Pol eta inh: qHTS for Inhibitors of Polymerase Eta; DNA polymerase eta (Homo sapiens), Q9Y253; recombinant Pol eta, fluorescent DNA replication assay; Potency, µM (highest dose often 114 µM), inactives show top-dose activity change, negative = inhibition, actives largely listed as inhibitors; 390,000 tested, 1.2% active; AID 588591, 2011; further: potency means the concentration at half of the fitted maximal effect; on the % scale 0 is the no-effect control and ±100 the full control effect
#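 Fluorescent replication assay: 50 nM final substrate added after a 15 min room-temperature compound preincubation with 10 nM enzyme. Signal taken at 0 min and again at 10 min.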
# POLI inh: qHTS for Inhibitors of Polymerase Iota; DNA polymerase iota (Homo sapiens), Q9UNA4; Pol iota fluorescent replication assay, 10 min; Potency, µM (series often up to 115 µM), inactives show at the top dose activity, negative = inhibition, most hits filed as inhibitors; 390,000 tested, 1% active; further: potency means the concentration at half of the fitted maximal effect
#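 Fluorescent replication assay read twice, at 0 min and 10 min after adding 50 nM (final) substrate. Enzyme (10 nM) and compounds were first incubated 15 min at room temperature; enzyme-free buffer wells were negative controls.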
# POLB inh: qHTS Assay for Inhibitors of DNA Polymerase Beta | P06746 | Pol beta primer extension/strand displacement, fluorescence kinetic | Potency, µM (titrated, usually from 114 µM), inactives show top-dose activity change, negative = inhibition, usual class: inhibitors | 340,000 tested, 1.3% active | AID 485314, 2010; further: potency means the concentration at half of the fitted maximal effect; on the % scale 0 is the no-effect control and ±100 the full control effect
#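 Pol beta (10 nM) was preincubated with compound for 15 min at room temperature. The reaction was then started with 50 nM substrate and read immediately and after a further 10 min at room temperature.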
# POLK inh: qHTS for Inhibitors of Polymerase Kappa | DNA polymerase kappa (Homo sapiens), Q9UBT6 | purified Pol kappa, fluorescent DNA synthesis assay, 10 min | Potency, µM (top dose mostly 107 µM), for inactives: at the top dose activity, negative = inhibition, hits mostly inhibitors | 400,000 tested, 0.53% active | AID 588579, 2011; further: potency means the concentration at half of the fitted maximal effect; on the % scale 0 is the no-effect control and ±100 the full control effect
#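 Activity was followed as the change in fluorescence between reads at 0 and 10 min after starting the reaction with 50 nM substrate. Beforehand, 10 nM polymerase had been preincubated with compound for 15 min at room temperature.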
# PI5P4K alpha inh: qHTS for Inhibitors of phosphatidylinositol 5-phosphate 4-kinase (PI5P4K); Phosphatidylinositol 5-phosphate 4-kinase type-2 alpha (Homo sapiens), P48426; PI5P4Kalpha enzyme, ADP-Glo luminescence, 60 min; hits give low values; max response, %; 330,000 tested, 1.2% active; active means max response of -50% or lower; inconclusive means between -30% and -50%; inactive means -30% or higher; further: value at the top dose of about 77 µM; on the % scale 0 is the no-effect control and ±100 the full control effect
#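 ADP-Glo luminescence end-point after a 60 min room-temperature kinase reaction. PI5P4Kalpha and substrate in HEPES pH 7.4 buffer with EGTA, 0.1% CHAPS and 5% DMSO; ATP at 5 microM final.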
# * = called active by the depositor; ? = inconclusive; . = not tested or not shown; [ ] = remark or other dose. Hits are enriched below; roughly 2.8% of the tested compounds scored in any of these assays. Unless noted, the call rests on the fitted dose curve; in most records, active means well fitted curve in the direction sought with a large enough effect; inconclusive means small, poorly fitted or top-dose-only effect, or another doubt; inactive means no such curve, though single readings can be large; an effect the other way counts as inactive or inconclusive.
SMILES,FEN1 inh,Pol eta inh,POLI inh,POLB inh,POLK inh,PI5P4K alpha inh
[N-]=C=C1C(=O)NC(=O)C([n+]2ccc(-c3ccncc3)cc2)C1c1ccccc1C(F)(F)F (centres undefined),9.7%,-24.6%,15.8µM*,-1.1%,-12.5%,-10.5
COc1cc(-c2ccc(N=Nc3ccc4c(S(=O)(=O)O)cc(S(=O)(=O)O)c(N)c4c3O)c(OC)c2)ccc1N=Nc1ccc2c(S(=O)(=O)O)cc(S(=O)(=O)O)c(N)c2c1O,.,.,.,.,0.251µM*,.
CC(Oc1ccccc1)C(=O)N=Nc1c(O)[nH]c2ccc([N+](=O)[O-])cc12 (centres undefined),10.5%,35.5µM*,79.4µM*,-25.4%,-11.8%,-4.2
O=C1NN(c2ccccc2)C(=O)/C1=C\c1cccn1-c1ccc(Cl)c([N+](=O)[O-])c1,2.4%,20µM*,?,?,?,-62.6*
COC(=O)C[C@H]1c2ccccc2S(=O)(=O)N1c1ccc(N(C)C)cc1,-0.9%,.,27.0%,.,9.5%,.
COc1ccccc1CC(=N)N1C[C@@H]2C(=O)CCC(c3ccccc3)(c3ccccc3)[C@@H]2C1,.,.,.,.,-10.9%[19.4 µM],.
CC(C)n1c2ccccc2c2cc([N+](=O)[O-])ccc21,-2.1%,-20.1%,19.0%,12.2%,0.8%,-5.1
Cn1c(SCC(=O)NC2CCCc3ccccc32)nnc1C1CC1 (centres undefined),-4.3%,-10.5%,34.5%,.,-6.8%,-5.7
CCN1c2ccccc2-c2nc(SCC(=O)Nc3cccc(C)c3C)ncc2S1(=O)=O,23.7%,-20.9%,24.2%,3.0%,-7.4%,.
Brc1ccc(Nc2c3c(nc4nncn24)CCC3)cc1,-8.0%,.,2.1%,16.0%,-3.6%,.
CC(C)(C)n1ncc2c(=O)n(Cc3ccc(F)c(F)c3F)cnc21,-0.5%,.,28.0%,.,21.1%,.
Cc1c(Cl)cccc1NC(=O)CCS(=O)(=O)c1ccc(Br)s1,19.8%,-7.5%,-16.5%,50.1µM*,?,.
CC(=O)OC1CCC2(C)C(=CCC3C2CCC2(C)C3C[C@@H]3O[C@]32C(C)=O)C1 (some centres undefined),.,.,.,.,-9.8%[19.4 µM],.
CC(=O)c1ccccc1NS(C)(=O)=O,-2.7%,-2.4%,-12.4%,-0.6%,-2.3%,0.3
O=c1[nH]c2cccnc2n1Cc1ccccc1,-10.6%,-14.9%,8.8%,22.1%,-6.0%,1.0
N#Cc1ccc(-c2cccnc2)nc1SCC(=O)Nc1sc2c(c1C#N)CCC2,-5.7%,79.4µM*,14.1µM*,?,79.4µM*,.
CC1CN(C2=Nc3cccc4cccc2c34)CC(C)O1 (centres undefined),-5.4%,-7.4%,25.1µM*,19.1%,12.4%,15.0
O=[N+]([O-])c1cc2c(c3cccnc13)COCO2,-8.1%,10µM*,39.8µM*,.,-20.7%,-56.2*
CCCC(=O)OCC1CN(Cc2ccco2)S(=O)(=O)c2c(F)cccc2O1 (centres undefined),-17.5%,-0.6%,70.8µM*,.,-28.9%,-10.0
Cc1c(CCC(=O)N[C@@H](C)C(=O)O)c(=O)oc2cc3occ(-c4ccccc4)c3cc12,-10.4%,-19.6%,?,26.9%,-20.6%,4.8
COc1ccc(S(=O)(=O)NC(C)C(=O)NCc2ccncc2)cc1OC (centres undefined),-9.4%,-16.2%,89.1µM*,0.4%,0.9%,4.3
NS(=O)(=O)c1ccc(CNC(=O)/C=C/c2ccco2)cc1,-24.5%,17.8µM*,?,22.4µM*,?,?
O=C(O)/C=C/C(=O)Nc1cccc2cccnc12,-5.0%,-13.4%,-3.9%,10.3%,0.7%,-2.8
O=C(N/N=C/c1cccc(O)c1)c1cc(-c2ccc3c(c2)OCO3)n[nH]1,5.2%,-12.4%,?,?,-8.2%,-21.0
COc1ccc(CCNC(=O)c2c(O)c3cccc4c3n(c2=O)CC4)cc1,-8.3%,-3.7%,9.7%,?,-8.1%,-81.3*
SMILES,FEN1 inh,Pol eta inh,POLI inh,POLB inh,POLK inh,PI5P4K alpha inh
Cc1ccc(C(=O)N/N=C/c2cccc(OC(=O)/C=C/c3ccco3)c2)cn1,-1.0%,?,?,20µM*,-36.2%,?
N#CCn1cnc2sc(-c3ccccc3)cc2c1=O,1.0%,?,39.0%,?,-19.9%,-52.5*
O=C(c1cccc(Cl)c1)N1c2ncnn2C2(CCCCC2)[C@@H]2CCCC[C@@H]21,-8.0%,-8.1%,?,-0.6%,-4.6%,.
Cc1c(N=C2N=C(NC(=O)c3ccc(F)cc3)c3ccccc32)c(=O)n(-c2ccccc2)n1C,13.4%,?,?,-3.2%,12.6µM*,-1.7
CCC(C)[C@H](NC(=O)C1CCC(CNC(=O)[C@@H]2CCCN2C(=O)OC(C)(C)C)CC1)C(=O)O (some centres undefined),-6.6%,6.9%,-1.5%,0.224µM*,2.3%,-0.1
COc1ccc(-c2ccc(C#N)c(SCC(=O)Nc3sc4c(c3C#N)CCC4)n2)cc1,-7.3%,11.8%,1.1%,-28.1%,-4.6%,-12.0
CCC(C(=O)NC1CCCC1)N(C(=O)c1snc(C(N)=O)c1N)c1ccc(OC)c(OC)c1 (centres undefined),-2.7%,-4.2%,66.6%,-24.1%,0.4%,-2.6
Cc1nc(NC(=O)c2cccc(Cl)c2)sc1C(=O)N1CCCCC1,20.3%,3.9%,5.4%,3.5%,1.4%,0.3
CN1CCCC2(CCN(S(=O)(=O)c3ccccc3)CC2)C1,.,.,.,.,0.7%[60.1 µM],.
COc1ccc(NC(=O)CN(Cc2ccccc2)S(=O)(=O)c2ccc(C)cc2)cc1Cl,-3.3%,-8.5%,7.0%,-4.5%,-20.7%,.
O=C(Nc1ccc(C(=O)OCc2cc(=O)n3c4c(sc3n2)CCCC4)cc1)c1cccc(F)c1,-7.7%,-9.1%,6.0%,-17.9%,-6.5%[60.1 µM],.
COc1ccc(NC2CCCN(C(=O)CCN3CCOCC3)C2)cc1 (centres undefined),1.1%,-2.6%,79.4µM*,3.7%,-1.6%,-8.3
CC(C)(C)C(=O)CSc1n[nH]c(-c2ccccc2)n1,?,.,-15.6%,.,-9.6%,.
Cc1cc(C)c(-c2n[nH]c3c2C(c2ccccc2F)N(Cc2ccco2)C3=O)c(O)c1 (centres undefined),-12.1%,-22.6%,-19.4%,-21.7%,-0.7%,.
N#CCC(=O)Nc1ccc(C(=O)OCC(=O)c2ccc3c(c2)NC(=O)CO3)cc1,?,?,22.4µM*,.,?,-29.2
Cc1csc2nc(COC(=O)c3ccccc3NC(=O)COc3ccccc3F)cc(=O)n12,3.9%,-13.5%,-14.6%,25.1µM*,6.3%[60.1 µM],.
